Test results as given in PubChem BioAssay AID1159580 (chemical genetic matrix, 2015).
About 2,000 (36%) of roughly 5,500 compounds were called active. Roughly 18% stayed inconclusive and do not appear here. Rule as the data show it: active = normalized growth mostly below about 0.91 (no sharp cut-off); inconclusive = no clear call, values can overlap the other calls; inactive = mostly above about 0.92. Some of the results follow.

Assay: chemical genetic growth profiling, strain panel (AID 1159580);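 also: tested at 20 µM; growth read once vehicle control cultures reached saturation at 30 °C; 1 = growth at the plate median or of vehicle wells; lower values mean less growth of the strain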
Settings: S. cerevisiae deletion strains, growth OD
[1] = locus YNL153C, strain GIM3, hits give low values

Measured: normalized growth

O=C1c2ccc(O)cc2O[C@H](c2cc(O)c(O)c(O)c2)[C@H]1O
inactive: locus YBR021W, strain FUR4, hits give low values 1 | locus YBR229C, strain ROT2, hits give low values 0.992 | locus YCL029C, strain bik1, hits give low values 1.02 | locus YDL035C, strain GPR1, hits give low values 1 | locus YDL074C, strain BRE1, hits give low values 0.939 | locus YDL101C, strain DUN1, hits give low values 0.93 | locus YDL185W, strain tfp1, hits give low values 0.999 | locus YDL192W, strain arf1, hits give low values 1.01 | locus YDR101C, strain arx1, hits give low values 1 | locus YDR162C, strain NBP2, hits give low values 1.03 | locus YDR318W, strain mcm21, hits give low values 1 | locus YDR388W, hits give low values 1.01 | locus YDR502C, strain sam2, hits give low values 1.02 | locus YEL061C, strain CIN8, hits give low values 0.999 | locus YER110C, hits give low values 1.02 | locus YER155C, strain BEM2, hits give low values 1.04 | locus YER167W, strain BCK2, hits give low values 1.04 | locus YGL078C, strain dbp3, hits give low values 1.01 | locus YGL086W, strain mad1, hits give low values 1.01 | locus YGL248W, strain PDE1, hits give low values 1 | locus YGR135W, strain pre9, hits give low values 1.01 | locus YGR252W, strain gcn5, hits give low values 0.972 | locus YHR030C, strain SLT2, hits give low values 1.01 | locus YHR079C, strain IRE1 (second series), hits give low values 1.02 | locus YHR094C, strain hxt1, hits give low values 1.02 | locus YHR129C, strain ARP1, hits give low values 0.997 | locus YHR200W, strain rpn10, hits give low values 0.982 | locus YIL066C, strain RNR3, hits give low values 0.99 | locus YIL073C, strain SPO22, hits give low values 1.07 | locus YIL125W, strain kgd1, hits give low values 1 | locus YIR030C, strain dcg1, hits give low values 1.03 | locus YJL095W, strain BCK1, hits give low values 0.884 | locus YJL134W, strain LCB3, hits give low values 1.01 | locus YJL168C, strain set2, hits give low values 1 | locus YJR043C, strain POL32, hits give low values 0.998 | locus YJR075W, strain HOC1, hits give low values 1.04 | locus YKL009W, strain mrt4, hits give low values 1.06 | locus YKL068W, hits give low values 1.02 | locus YKL085W, strain MDH1 (second series), hits give low values 1.01 | locus YKL085W, strain MDH1, hits give low values 1.01 | locus YKL190W, strain CNB1, hits give low values 1.01 | locus YKR001C, strain vps1, hits give low values 1 | locus YLR039C, strain RIC1, hits give low values 1.04 | locus YLR058C, strain SHM2, hits give low values 0.92 | locus YLR102C, strain apc9, hits give low values 1.01 | locus YLR262C, strain YPT6, hits give low values 1.06 | locus YLR268W, strain sec22, hits give low values 1.01 | locus YLR330W, strain CHS5, hits give low values 1.03 | locus YLR342W, strain FKS1 (second series), hits give low values 0.95 | locus YLR371W, strain rom2, hits give low values 0.992 | locus YLR418C, strain cdc73, hits give low values 1.01 | locus YML016C, strain PPZ1, hits give low values 0.987 | locus YML032C, strain rad52, hits give low values 1.06 | locus YML124C, strain tub3, hits give low values 1.02 | locus YMR078C, strain ctf18, hits give low values 1.03 | locus YMR223W, strain ubp8, hits give low values 1.03 | locus YMR307W, strain GAS1, hits give low values 1.02 | locus YNL067W, strain RPL9B, hits give low values 1.01 | [1] 0.947 | locus YNL233W, strain BNI4, hits give low values 1.02 | locus YNL250W, strain rad50, hits give low values 1.01 | locus YNL271C, strain bni1, hits give low values 1.01 | locus YNL298W, strain CLA4, hits give low values 0.996 | locus YNL307C, strain MCK1, hits give low values 1 | locus YNL322C, strain KRE1, hits give low values 1.01 | locus YNR052C, strain pop2, hits give low values 0.967 | locus YOL012C, strain htz1 0.815 | locus YOL147C, strain pex11, hits give low values 1.01 | locus YOR061W, strain CKA2, hits give low values 1 | locus YOR069W, strain VPS5, hits give low values 1.01 | locus YOR136W, strain idh2, hits give low values 1.05 | locus YOR144C, strain elg1, hits give low values 1.02 | locus YOR184W, strain ser1, hits give low values 1.02 | locus YOR316C, strain cot1, hits give low values 1.01 | locus YPL055C, strain LGE1, hits give low values 1.02 | locus YPR119W, strain clb2, hits give low values 1 | locus YPR141C, strain kar3, hits give low values 1.01 | locus YPR163C, strain tif3, hits give low values 1.01 | locus YPR167C, strain met16, hits give low values 1.03 | strain wtn01, hits give low values 1.01
active: locus YJL187C, strain SWE1 (second series), hits give low values 0.853

Oc1cc(O)c2c(c1)OC(c1ccc(O)c(O)c1)C(O)C2 (stereo not drawn)
inactive: locus YAL013W, strain DEP1, hits give low values 1 | locus YAL040C, strain CLN3, hits give low values 1.01 | locus YCL061C, strain MRC1 (second series), hits give low values 1 | locus YDR150W, strain NUM1, hits give low values 1.01 | locus YER002W, strain NOP16, hits give low values 1.03 | locus YGR078C, strain PAC10, hits give low values 1.01 | locus YMR263W, strain SAP30, hits give low values 1 | [1] 1.03 | locus YNL175C, strain NOP13, hits give low values 1.02 | locus YNL197C, strain WHI3, hits give low values 1.01 | locus YNL224C, strain SQS1, hits give low values 1.01 | locus YOR083W, strain WHI5 (second series), hits give low values 1.02
